This is a sample that favours compounds with a hit; in the whole collection about 27% have one here.
CYP2C9 activ – human CYP2C9 activators, primary screen, biochemical, luminescence. recombinant CYP2C9, luciferin-H conversion; stronger effect = higher value; factor 1 = untreated enzyme, 0 = blocked. activation factor at 5 µM. 1.4% of 96,000 active;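 active = activation factor of 2 or more for CYP2C9 at a 5 µM dose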
CYP2C19 inh – blockers of cytochrome P450 2C19 activity – biochemical, luminescence, ADME assay, primary screen; AID 778, 2007; P33261; 21% of 96,000 active; inhibition, % at 5 µM; CYP2C19 Supersomes, luciferin-H EGE luminescence, 30 min;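 active = CYP2C19 inhibition above a set limit at 5 µM in the primary screen, cut at about 50% in these data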
CYP2C19 act – human CYP2C19 activators, primary screen, biochemical, luminescence; activation factor at 5 µM; 96,000 tested, under 10 active; recombinant CYP2C19, luciferin-H EGE luminescence; stronger effect = higher value; 0 = fully inhibited enzyme, 1 = untreated enzyme;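 active = activation factor of at least 2 at 5 µM in the primary screen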
CYP2C9 inh – blockers of cytochrome P450 2C9 activity – biochemical, luminescence, ADME assay, primary screen; inhibition, % at 5 µM; P11712; CYP2C9 Supersomes, luciferin-H conversion; 20% of 96,000 active;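 active = blocking of liver enzyme CYP2C9 beyond about 50% at 5 µM, limit read from the data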
Cav3 T inh – Cav3.2 calcium influx blockers – cell-based, Fluo-4 calcium fluorescence, FDSS, MLSMR library, primary screen. Voltage-dependent T-type calcium channel subunit alpha-1H (Homo sapiens), O95180. Cav3.2-expressing cells; stronger effect = lower value. B-score at 10 µM. 4% of 100,000 active;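 active = single-dose well whose peak fluorescence ratio is a statistical outlier from its plate by either plate-standardised score or position-corrected B-score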
Large screens that a line does not name were inactive.

CC(C)C(=O)NC(NC(=S)Nc1cccc2cccnc12)C(Cl)(Cl)Cl (configuration not stated)	CYP2C9 inh 84
CCOc1cc(C(=O)NC(C)c2ccncc2)cc(OCC)c1OCC (configuration not stated)	CYP2C19 inh 80, CYP2C9 inh 80
CC(C(=O)OCC(=O)Nc1ccc(S(=O)(=O)N2CCCCC2)cc1)N1C(=O)c2ccccc2C1=O (configuration not stated)	CYP2C9 inh 92.5, Cav3 T inh -5.71
COc1ccc(S(=O)(=O)Nc2ccccn2)cc1OC	none
CCCS(=O)(=O)n1nc(-c2ccc(Br)cc2)cc1N	CYP2C19 inh 68, CYP2C9 inh 86
Cn1c(=O)n(Cc2ccc(F)cc2)c(=O)c2c1nc1n2CCCN1C1CCCCC1	Cav3 T inh -4.9
CCOc1ccc(N(CC(=O)NCc2ccccc2OC)S(C)(=O)=O)cc1	none
O=C(Nn1cnnc1)c1cc2cc(Br)ccc2oc1=O	CYP2C19 inh 54.4
CC1CCC/C(=N\NC(=O)COc2ccc(Cl)cc2Cl)C1 (configuration not stated)	CYP2C19 inh 80 (no result: Cav3 T inh)
O=C1OC(c2ccccc2)C2(CCCC2)C(=O)C12CCCC2 (configuration not stated)	none
COC(=O)CSc1nnc(-c2ccccc2O)n1-c1ccc(C)cc1	CYP2C19 inh 57 (no result: Cav3 T inh)
COc1ccc(C(=O)Nn2cnc3ccccc3c2=O)c(OC)c1	none (no result: Cav3 T inh)
CCOC(=O)c1ccccc1NS(=O)(=O)c1ccccc1	CYP2C19 inh 98
C=CCN1C(=O)NC2(O)C(=O)c3ccccc3C12O (configuration not stated)	none
Cc1cc(S(=O)(=O)N(Cc2ccc(F)cc2)CC2CCCO2)ccc1-n1cnnn1 (configuration not stated)	CYP2C19 inh 56
CCN(CC)C(=S)SCC(=O)Nc1cccc(C(F)(F)F)c1	none (no result: CYP2C9 activ, CYP2C19 inh, CYP2C19 act, CYP2C9 inh)
C=CCn1c(SCC(=O)N2CCCC2)nc2scc(-c3cccs3)c2c1=O	none (no result: Cav3 T inh)
CSc1ccc(N2CCN(CCCNC(=O)Nc3ccccc3F)CC2)cc1	none
CCCC1=C(C(=O)OCC)C(c2cc(Cl)cc(OC)c2OCc2ccccc2)NC(=O)N1 (configuration not stated)	CYP2C19 inh 50.4, CYP2C9 inh 64.5
COc1ccc(/C=C/C(=O)N(C(C)C)C(C)C)cc1Br	CYP2C19 inh 60
CC(C)CN(C#N)c1nc(N2CCOCC2)nc(N2CCOCC2)n1	CYP2C9 inh 51
C[N+](C)(C)C[C@H](O)CC(=O)O	none (no result: CYP2C9 activ, CYP2C19 inh, CYP2C19 act, CYP2C9 inh)
CCn1c2ccccc2c2cc(/C=N/n3cn[nH]c3=S)ccc21	CYP2C19 inh 81.0
O=C(Cn1c(C(=O)NCc2ccco2)cc2sccc21)c1ccccc1	none (no result: Cav3 T inh)
Cc1nn(-c2nc3ccccc3s2)c(N)c1Sc1ccc(F)cc1	CYP2C9 inh 84.7
O=C(N/N=C/c1cccc(C(F)(F)F)c1)C1CCN(c2ncc(C(F)(F)F)cc2Cl)CC1	none
Cc1ccc(N2CC(C(=O)N3CCc4ccccc4C3)CC2=O)cc1 (configuration not stated)	CYP2C9 inh 66.8
O=C(NCCCO)C12CC3CC(CC(C3)C1)C2	none (no result: CYP2C9 activ, CYP2C19 inh, CYP2C19 act, CYP2C9 inh)
C=CCOC(=O)C1=C[C@H](c2coc3ccccc3c2=O)[C@@H](CCCO)[C@H](OCC)O1	none (no result: CYP2C9 activ, CYP2C19 inh, CYP2C19 act, CYP2C9 inh)
Cc1cccc2cc(CN(Cc3ccc(F)cc3)Cc3nnnn3C3CCCC3)c(=O)[nH]c12	none
Cc1c(C(=O)NCc2ccc3c(c2)OCO3)oc2ccc(Br)cc12	CYP2C9 inh 97
COc1cccc(CN(CC2CCCO2)S(=O)(=O)c2ccc(S(=O)(=O)N(C)C)cc2)c1 (configuration not stated)	none
COc1ccc(Nc2oc(COc3cccc(C)c3)nc2C#N)cc1	none
CCCCCCSC1=C(C#N)C(c2ccc(C)o2)CC(=O)N1 (configuration not stated)	none
O=C(Nc1cc(N2CCOCC2)ncn1)Nc1cccc2ccccc12	CYP2C9 activ 2
Cc1cccc(C)c1NC(=O)c1sccc1SCc1cccc(C(F)(F)F)c1	CYP2C19 inh 69, CYP2C9 inh 73
Cc1cccc(Cn2c(=O)c3c(nc4n3CCCN4Cc3ccccc3)n(C)c2=O)c1	none
Cc1cccc(CN2CCC(C(N)=O)CC2)c1	none
O=C(Cn1ncc2c(=O)oc3ccccc3c21)NCCC1=CCCCC1	CYP2C19 inh 59
CC(=O)c1cc(C#N)c(Oc2cccc(C(F)(F)F)c2)nc1C	none
O=C(Nc1ccc2c(c1)OCO2)C1CCCCN1S(=O)(=O)c1ccc(F)cc1 (configuration not stated)	CYP2C19 inh 100, CYP2C9 inh 63
COc1ccc(NC(=O)CCN2CCN(S(=O)(=O)c3cc(Cl)ccc3Cl)CC2)cc1	CYP2C19 inh 91
CC(=O)c1cc2c(cc1NC(=O)Nc1cccc(Cl)c1)OCCO2	none
Cc1cc(SCNC(=O)c2ccccc2)ncn1	none
COc1cc(S(=O)(=O)N2CCC(c3nc4ccccc4s3)CC2)ccc1S(=O)(=O)NC1CCCC1	none (no result: CYP2C9 activ, CYP2C19 inh, CYP2C19 act, CYP2C9 inh)
Cc1nn(-c2ncc(C(F)(F)F)cc2Cl)c(=O)n1-c1ccccc1Cl	none
CC1CCCCC1NC(=O)CN(C)S(=O)(=O)c1cccc2nsnc12 (configuration not stated)	none
COc1cccc(C2CC(c3ccccc3C)n3nc(N)nc3N2)c1 (configuration not stated)	none
COc1cc(/C=C(/C(=O)c2cccs2)c2nc3ccccc3[nH]2)ccc1O	CYP2C9 inh 54.9
O=C1c2ccccc2-c2onc3c(Oc4ccccc4)cc(O)c1c23	CYP2C9 inh 68 (no result: Cav3 T inh)
Fc1ccc(-c2csc3ncnc(Nc4ccc(N5CCOCC5)cc4)c23)cc1	none
O=C(C1CCCN1S(=O)(=O)c1cccc2cccnc12)N1CCc2ccccc21 (configuration not stated)	CYP2C19 inh 70, CYP2C9 inh 62
Cc1c(Br)c([N+](=O)[O-])nn1C(C)C(=O)N1CCCc2ccccc21 (configuration not stated)	CYP2C19 inh 58
Cc1cc(=O)n2c(n1)OC(CO)C2 (configuration not stated)	none
COC(=O)c1ccc(NC(=O)CN2CCN(c3cccc(Cl)c3)CC2)cc1	CYP2C19 inh 61, CYP2C9 inh 76
O=C1C2C3C=CC(C3)C2C(=O)N1c1ccc(Cc2ccncc2)cc1 (configuration not stated)	CYP2C19 inh 71, CYP2C9 inh 80
CCN1C(=O)c2cccc3c(S(=O)(=O)Nc4ccc(OC)cc4OC)ccc1c23	CYP2C19 inh 78, CYP2C9 inh 96 (no result: Cav3 T inh)
CCOc1ccccc1OCC(=O)NCc1ccco1	CYP2C19 inh 65
FC(F)(F)c1ccc(N2CCN(c3ncnc4c3nnn4Cc3ccccc3)CC2)nc1	none
CC1CCN(C(=O)CSc2nnc(CNC(=O)c3ccco3)o2)CC1	none
O=C(NCc1ccccc1)N1CCC(n2cnc3cc(F)ccc32)CC1	none
O=c1c2ccccc2oc2ncccc12	none
Nc1cc(-c2ccccc2)nn1Cc1ccc(Cl)cc1	CYP2C19 inh 93, CYP2C9 inh 75, Cav3 T inh -5.8
N#Cc1ccc(CSc2nnc(NC(=O)CN3C(=O)C4CC=CCC4C3=O)s2)cc1 (configuration not stated)	none
